PubChem BioAssay AID624125 (The Scripps Research Institute Molecular Screening Center, 2012)
Hit rate of the full screen: of about 360,000 compounds, about 2,600 (0.72%) were called active. The sample holds actives, similar compounds and a random draw of the others, so the mix is not that of the screen. A number with no mark means an inactive call.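 The calls were made as follows: active = inhibition above its plate's cutoff, the mean inhibition of sample wells plus 3 SD (cut at about 27% in these data); inactive = the rest.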

target: Muscarinic acetylcholine receptor M4 (Homo sapiens) (UniProt P08173); test: CHRM4 blockers of acetylcholine calcium response – CHO cells, Fluo-8 calcium fluorescence, primary screen (AID 624125); conditions: CHO-hM4 cells, ACh EC80, Fluo-8 calcium fluorescence; at 3 µM; active compounds read high;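 also: 0% = acetylcholine EC80 with DMSO and 100% = DMSO without agonist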
Sequence (P08173 whole entry, looked up): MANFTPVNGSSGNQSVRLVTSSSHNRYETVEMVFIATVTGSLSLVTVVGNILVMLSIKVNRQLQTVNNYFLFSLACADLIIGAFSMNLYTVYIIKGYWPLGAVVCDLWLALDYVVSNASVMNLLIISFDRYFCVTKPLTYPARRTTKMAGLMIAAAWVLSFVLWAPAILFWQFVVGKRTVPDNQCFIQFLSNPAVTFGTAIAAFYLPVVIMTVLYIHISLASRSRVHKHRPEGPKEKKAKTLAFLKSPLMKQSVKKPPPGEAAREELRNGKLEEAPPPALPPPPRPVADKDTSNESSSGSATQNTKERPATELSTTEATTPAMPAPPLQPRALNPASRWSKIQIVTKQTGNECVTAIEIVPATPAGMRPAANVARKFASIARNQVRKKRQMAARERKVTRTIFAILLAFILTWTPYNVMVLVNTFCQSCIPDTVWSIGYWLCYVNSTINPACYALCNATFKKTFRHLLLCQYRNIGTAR

| Structure (SMILES) | inhibition |
| --- | --- |
| C/C(=N\NS(=O)(=O)c1ccc(Cl)cc1)c1ccc(NC(=O)c2ccco2)cc1 | 7.91% |
| O=S(=O)(c1cccc(-c2cn3ccccc3n2)c1)N1CCCC1 | -2.49% |
| CCc1ccc(CN(C)C(C)C(=O)Nc2ccc(S(=O)(=O)N3CCCC3)cc2)cc1 (stereo not drawn) | 26.6% (active) |
| CCOC(=O)N(Cc1ccccc1)C1CC1 | 2.24% |
| Cc1ccccc1C(OCCN(C)C)C1CCCCC1 (stereo not drawn) | 83% (active) |
| COC(=O)c1cc(N2CCNCC2)nc2ccccc12 | 6.45% |
| Cc1cc(OCCN2CCCC2)cc(C(C)C)c1 | 33% (active) |
| COc1ccc(C(=O)OCC(=O)NCC2CCCO2)cc1[N+](=O)[O-] (stereo not drawn) | -10.6% |
| CSc1ccccc1NC(=O)c1ccc2c(c1)CCN2S(C)(=O)=O | -5.17% |
| COc1cccc(CNc2nc(NCc3ccccc3OC)nc3ccsc23)c1 | 13.8% |
| CCC(C(=O)OCCN(CC)CC)c1ccccc1 (stereo not drawn) | 54.1% (active) |
| COc1cc(C(=O)NCc2nnc(SCC(=O)Nc3nc4ccc(C)cc4s3)o2)cc(OC)c1OC | 1.54% |
| CC1CN(S(=O)(=O)c2ccccc2)C(C)CN1S(=O)(=O)c1ccccc1 (stereo not drawn) | -4.76% |
| O=C(Nc1ccc(Cl)c(C(F)(F)F)c1)C1Cc2c(-c3ccccc3Oc3ccccc3)ccnc2O1 (stereo not drawn) | 6.27% |
| CC(C)N1CCC(N2CCN(Cc3cccnc3)CC2CCO)CC1 (stereo not drawn) | -8.19% |
| O=C(C1CCCO1)N1CCN(C(=S)Nc2cccc(Cl)c2)CC1 (stereo not drawn) | 0.97% |
| COc1cccc(CC(=O)N2CCCC(CCC(=O)N3CCN(c4ccccn4)CC3)C2)c1 (stereo not drawn) | -6.8% |
| CN(CCc1ccccn1)C(=O)CCC1CCCN(Cc2ccccc2OC(F)F)C1 (stereo not drawn) | 31.4% (active) |
| CCCN1C(=O)C(NC(C)=O)c2cc(OC)ccc21 (stereo not drawn) | 13.9% |
| Cc1ccc(OCc2cc(C(=O)N(C)CCn3ccnc3C)no2)cc1C | -0.14% |

| Structure (SMILES) | inhibition |
| --- | --- |
| Cc1ccc(S(=O)(=O)N2CCN(C(=O)COC(=O)CNC(=O)c3ccc(C(C)(C)C)cc3)CC2)c(C)c1 | 1.62% |
| C#CC(CCN1CCCCC1)(OC)c1ccccc1 (stereo not drawn) | 44.6% (active) |
| O=C(CSCc1ccc([N+](=O)[O-])cc1)Nc1cccc(C(=O)Nc2ccccc2C(=O)O)c1 | 7.83% |
| CCN1CCN(C(=O)c2ccc(CN(c3ccc(C)c(C)c3)S(C)(=O)=O)cc2)CC1 | -4.91% |
| O=[N+]([O-])c1cc(S(=O)(=O)CCCN2CCOCC2)ccc1F | -17.3% |
| COc1ccc(NC(=O)N(C)C[C@H]2Oc3ccc(NC(=O)C4CC4)cc3C(=O)N([C@H](C)CO)C[C@@H]2C)cc1 | -10% |
| CC(C)Cc1cc(C(=O)Nc2cc(Br)ccc2O)no1 | -14.2% |
| Cn1nc(C(F)(F)F)c(C(=O)Nc2cccc(C(F)(F)F)c2)c1SCc1ccc(Cl)cc1 | 33.8% (active) |
| CCN1CCN(c2ccc(S(=O)(=O)N3CCCCC3)cc2NC(=O)c2cccc(NC(C)=O)c2)CC1 | -6.66% |
| C/C(=N\N1CCN(Cc2ccc(C)cc2)CC1)c1ccco1 | 1.69% |
| CCN(CC)CCCC(C)n1c2nc(=O)[nH]c(=O)c-2nc2cc(Cl)ccc21 (stereo not drawn) | 38.6% (active) |
| O=C(CN1CCOc2ccccc21)N1CCC(Cc2ccccc2)CC1 | -1.37% |
| Cc1ccc(C)c(NC2=NCC(=O)N2c2ccc3c(c2)OCCO3)c1 | 5.91% |
| CN1C(=O)CC(N2CCN(c3ccccn3)CC2)C1=O (stereo not drawn) | 2.5% |
| CCCC(=O)Nc1ncnc2c1ncn2[C@@H]1O[C@@H]2OP(=O)(O)OC[C@H]2[C@H]1OC(=O)CCC | -12.4% |
| Cc1nc2ccc(C(=O)N(C)CC3CCCN(CCc4ccc(Cl)cc4)C3)cc2[nH]1 (stereo not drawn) | 19.4% |
| O=[N+]([O-])c1c(NCCO)cc(Sc2nc3ccccc3s2)c2nonc12 | 74.6% (active) |
| CC1Cc2[nH][nH]c(=O)c2C(C2CCCC2)O1 (stereo not drawn) | 3.85% |
| COCCn1c(SCC(=O)Nc2ccc(F)cc2F)nc2c(c1=O)SCC2 | -3.44% |
| CC(=O)c1c(C)[nH]c(C(=O)COC(=O)c2cccc(S(=O)(=O)N(C)c3ccccc3)c2)c1C | 54.5% (active) |

| Structure (SMILES) | inhibition |
| --- | --- |
| COc1ccc(S(=O)(=O)/N=C2\C=C(NS(=O)(=O)c3ccccc3)C(=O)c3ccccc32)cc1 | 27.9% (active) |
| COC(=O)/C(=C1\Oc2ccc(C(C)(C)C)cc2S1)C(F)(F)F | -0.07% |
| COC(=O)c1ccccc1NC(=O)CN(Cc1ccc(Cl)cc1)S(C)(=O)=O | 1.99% |
| CC(=O)Nc1ccccc1OC(C)C(=O)N1CCC(C)CC1 (stereo not drawn) | -7.56% |
| CC(C)CCNC(=O)c1[nH]c(C(F)(F)F)nc1-c1ccccc1 | 2.39% |
| Cc1ccc(NS(=O)(=O)c2cc3c(cc2C)NC(=O)CO3)cc1 | 2.56% |
| COc1cccc(CNC(=O)CCC2CCCN(Cc3ccc(OC(F)F)cc3)C2)c1 (stereo not drawn) | 8.05% |
| CCCCC[C@@H]1C=C(C(=O)OCC)[C@H](c2ccccc2)N1S(=O)(=O)c1ccc(C)cc1 | -11.2% |
| O=C1NC(=O)C(c2ccc(Cl)cc2)N1 (stereo not drawn) | -2.3% |
| Cc1ccc(S(=O)(=O)NC[C@H]2O[C@@H](n3cnc4c(N)ncnc43)[C@H](O)[C@@H]2O)s1 | -5.46% |
| CCOc1cc(NC(=O)c2ccccc2C(=O)O)c(OCC)cc1NC(=O)c1ccccc1F | -12.1% |
| CCC(=O)c1ccc(OCC(=O)N(CC)CC2COc3ccccc3O2)cc1 (stereo not drawn) | -18.3% |
| Cc1ccc(S(=O)(=O)N2CCCC2C(=O)OCc2nc3sc(C)c(C)c3c(=O)[nH]2)cc1 (stereo not drawn) | -8.5% |
| O=C(NC(Cc1ccc(O)cc1)C(=O)O)/C(=C/c1ccccc1)NC(=O)c1ccccc1 (stereo not drawn) | 0.71% |
| CCc1nc2c(OCc3ccc(C(F)(F)F)cc3)cccn2c1N(C)C(=O)CC(C)C | 3.96% |
| COc1ccc(CN2CCN(Cc3cn(C)nc3-c3ccccc3)CC2CCO)c(C)c1C (stereo not drawn) | -2.82% |
| COC(=O)c1ccccc1Sc1c(/C=N/OCc2ccc(Cl)cc2)c(C(F)(F)F)nn1C | -7.11% |
| COc1cc(/C=C(/NC(=O)c2ccccc2)C(=O)Nc2cccc(O)c2)c([N+](=O)[O-])cc1OC | -11.4% |
